# From PubChem
# This is one part of a sample in which hits are shown more often than they occur.
# ST2 inh = IL1RL1 inhibition; AlphaLISA ST2-Fc/biotin-IL-33 interaction, 1 h; AID 1259354; hit rate 2.3% among 78,000; Q01638; inhibition, % for hits at 17 µM; in the data active = inhibition above about 30%
# Target sequence (Q01638 whole entry, looked up): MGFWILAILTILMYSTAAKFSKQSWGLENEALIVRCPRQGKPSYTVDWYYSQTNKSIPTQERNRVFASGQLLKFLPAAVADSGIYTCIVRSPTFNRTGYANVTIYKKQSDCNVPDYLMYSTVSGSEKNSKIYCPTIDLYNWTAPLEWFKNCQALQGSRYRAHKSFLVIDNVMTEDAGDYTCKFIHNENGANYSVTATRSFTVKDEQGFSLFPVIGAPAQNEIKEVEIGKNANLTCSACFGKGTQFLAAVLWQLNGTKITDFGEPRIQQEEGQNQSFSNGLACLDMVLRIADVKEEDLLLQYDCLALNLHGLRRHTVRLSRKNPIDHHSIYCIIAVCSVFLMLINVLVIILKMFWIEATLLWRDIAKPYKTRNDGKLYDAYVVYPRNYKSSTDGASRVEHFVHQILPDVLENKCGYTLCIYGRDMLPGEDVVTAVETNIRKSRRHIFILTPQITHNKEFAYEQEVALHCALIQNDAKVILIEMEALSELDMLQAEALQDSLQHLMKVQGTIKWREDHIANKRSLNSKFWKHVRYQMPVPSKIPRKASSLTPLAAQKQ
# * = called active by the depositor; i = inactive.
SMILES,ST2 inh
O=C(N[C@H]1C[C@H]2C(=O)NC[C@@H](CCC(=O)N3CCN(c4ccccn4)CC3)N2C1)C1CC1,i
CC(=O)c1ccc2c(c1)c1ccccc1n2C,i
N#Cc1cccc(NC(=S)N[C@H]2CO[C@H]3[C@@H]2OC[C@@H]3n2nnnc2-c2ccc3c(c2)OCO3)c1,i
Clc1cccc(CN2CCCCCC2)c1,i
Cc1c(Cl)c(C)c([N+](=O)[O-])c(O)c1C=Nc1ccc(C(=O)O)cc1,i
Cc1ccc(-c2nc3cc(Cl)ccc3o2)cc1NC(=O)c1ccco1,i
CCn1c(-c2ccc(OC)c(F)c2)csc1=Nc1ccccc1,73%*
O=C1NC(=O)c2cc(N=Cc3ccc(Cl)cc3Cl)ccc21,70%*
COc1ccc(NC(=O)c2ccc(-c3ccccc3)cc2)c([N+](=O)[O-])c1,i
CCOC(=O)c1c(C)n(C)c2ccc(OC(=O)c3cccc(Br)c3)cc12,i
C=CCOc1ccc(Cl)cc1/C=C(\C#N)c1nc2ccccc2[nH]1,i
CC1=NN(c2cccc(Br)c2)C(=O)/C1=C/c1ccc(-c2ccc3c(c2)C(=O)OC3)o1,i
Cc1ccc(NC(=O)c2ccc(C(C)(C)C)cc2)nc1,i
COc1ccccc1/C=C1\N=C(c2cccc([N+](=O)[O-])c2)OC1=O,i
COc1cccc(NC(=O)/C(C#N)=C\c2cn(Cc3ccc(F)cc3)c3ccccc23)c1,i
Cc1ccc2oc(-c3ccc(NC(=O)c4ccccc4Cl)cc3O)nc2c1,i
O=c1ccn(-c2ccccc2)[nH]1,i
COC(=O)CCCNC(=O)c1cn(Cc2ccc(OC)cc2)nn1,i
CCOc1ccc(CCCN=C(N)N)cc1Cl,i
CCn1cc(C(=O)NCCCOC)c2c3ccccc3n(C)c2c1=O,i
Cc1c(Cl)c([N+](=O)[O-])nn1CCCC(=O)Nc1c(F)cc(F)cc1Br,i
N#Cc1c(NC(=O)c2cc(-c3ccc4c(c3)OCO4)on2)sc2c1CCCC2,i
COc1ccc(NC2=CC(=NS(=O)(=O)c3ccc(C)cc3)c3ccccc3C2=O)cc1,92%*
CN(C)C(=O)c1ccccc1-c1cccc(Cl)c1,i
COc1ccc(/C=C(\C#N)c2nc(-c3cccc([N+](=O)[O-])c3)cs2)cc1O,35%*
SMILES,ST2 inh
CN1C[C@@H](NC(=O)c2ccc(C(C)(C)C)cc2)C[C@H]1c1nc(-c2ccc3c(c2)OCO3)no1,64%*
CC(=O)N[C@H]1CC[C@]2(C)CC[C@@H]([C@H](C)C(=O)NCCN3CCCC3)[C@H](O)[C@H]2[C@@H]1C,i
CCc1cc(N2CCCN(C(=O)COC)CC2)nc(N2CCOCC2)n1,i
O=C(c1cccc([N+](=O)[O-])c1)N1CCOCC1,i
Cc1ccc(S(=O)(=O)N2CCSC2c2cccc([N+](=O)[O-])c2)c(C)c1 (stereo not drawn),i
Nc1nc(-c2ccc(-c3ccccc3CN3CCOCC3)cc2)cs1,34%*
CC1=C[C@@H](CNC(=O)NC2CCCCC2)[C@H](C(C)C)C[C@H]1CC(=O)O,i
Cc1ccc(F)c(NC(=O)C(C)(C)Oc2ccc(Cl)cc2)c1,i
CN1CCN(Cc2ccc3c(c2)CC(C)(C)O3)CC1C(=O)O (stereo not drawn),i
Cc1ccc(NC2SC(=O)N(c3ccccc3)C2=O)cc1 (stereo not drawn),i
CN(C)S(=O)(=O)c1ccc(C(=O)N2CCN=C2SCc2ccccc2F)cc1,i
CCc1nc2ccc(C(=O)NC3CCCC3)cc2nc1CC,i
Cc1ccc(CN2C(=O)CCC2C(=O)NCCN2CCCC2)cc1 (stereo not drawn),i
Cc1cccc(Cn2c(CNS(=O)(=O)c3ccc(C(C)(C)C)cc3)nc3cccnc32)c1,i
C[C@@H]1C(=O)O[C@H]2C[C@@]34[C@H]5C[C@@H](C(C)(C)C)[C@]36[C@@H](OC(=O)[C@@H]6O)O[C@]4(C(=O)O5)[C@]21O,i
COc1ccc(N2C(=O)CC(Sc3nc4c(cc3C#N)CCCCC4)C2=O)cc1 (stereo not drawn),i
CCCC(=O)Nc1cc2nn(-c3ccc(Cl)cc3)nc2cc1C,i
Cc1nc2c(c(=O)[nH]1)CCN(C(=O)c1cc(-n3cccn3)ccc1Cl)C2,i
COc1ccc2nc(SCCc3ccccc3)nc(C)c2c1,i
O=C(O)C1CCN(c2nc(-c3ccc(Br)cc3)cs2)CC1,i
COC(=O)[C@]1(C)C[C@H](C(=O)NCCc2cnccn2)[C@H](c2ccccc2C)N1C,i
Cc1sc(NC(=O)C(C)(C)C)c(C(N)=O)c1C,i
COc1ccc(N=Cc2c(O)cc(C)c(Cl)c2C)cc1,43%*
O=C1C(Nc2cccc(C(F)(F)F)c2)=C(N2CCOCC2)C(=O)c2ccccc21,67%*
Cc1ccc2nc(-c3cccc(N=Cc4cccc([N+](=O)[O-])c4O)c3)oc2c1,i
SMILES,ST2 inh
CC1(C#N)Cn2nc([N+](=O)[O-])nc2O1 (stereo not drawn),i
C=C(C)CN(CC)C(=O)c1cn(C)c2ccc(C)cc2c1=O,i
Oc1ccc(N=Cc2cccc(I)c2O)cc1-c1nc2ccccc2o1,41%*
CC(C)(C)C1CCc2onc(C(=O)Nc3sc4c(c3C#N)CCC4)c2C1 (stereo not drawn),i
O=C(CC[C@@H]1CNC(=O)[C@@H]2C[C@H](NC(=O)c3ccc(F)c(Cl)c3)CN12)NCc1ccccc1,i
CC(=O)Nc1ccc(/C=C2/OC(=O)c3c2cc(C)[nH]c3=O)cc1,46%*
Cc1c(N=Cc2cc(Br)cc(Br)c2O)c(=O)n(-c2ccccc2)n1C,i
COc1cccc(C2C(C(=O)Nc3ccc(C)cn3)=C(C)NC3=C2C(=O)CC(C)(C)C3)c1OC (stereo not drawn),i
COc1cccc(NC(=O)N[C@H]2CCN3C(=O)[C@@H](Cc4ccccc4)NC(=O)[C@H]23)c1,i
CC1=CC(=O)C=C(C)C1=NOC(=O)/C=C\c1ccccc1,35%*
CS(=O)(=O)NCCSCc1ccc(Cl)cc1Cl,i
CCc1ccc(S(=O)(=O)N2CCSC2c2ccccc2OC)cc1 (stereo not drawn),i
Cc1ccc(Cn2c(NCC(C)O)nc3c2c(=O)n(C)c(=O)n3C)cc1 (stereo not drawn),i
COc1ccc2cc3cc(C(=O)N(C)c4ccc(C)c(C)c4)oc3nc2c1,i
COc1cc(OC)c(NC(=O)CSc2cc(=O)n(C)c3cc(Cl)ccc23)cc1Cl,i
Cc1nc(-c2ccncc2)ncc1C(C)NCc1cccc2cccnc12 (stereo not drawn),i
COc1ccc2cc3cc(C(=O)NCCN4CCOCC4)oc3nc2c1,i
CCC(=O)Nc1cccc(C(=O)NCCCc2ccncc2)c1,i
CCC(C)CC(C)CCCCCCCCC(=O)N[C@H]1C[C@@H](O)[C@@H](O)NC(=O)[C@@H]2[C@@H](O)[C@@H](C)CN2C(=O)[C@H]([C@H](O)CC(N)=O)NC(=O)[C@H]([C@H](O)[C@@H](O)c2ccc(O)cc2)NC(=O)[C@@H]2C[C@@H](O)CN2C(=O)[C@H]([C@@H](C)O)NC1=O (stereo partly drawn),i
COCCN1CCCC2(CCN(Cc3ccccc3OC(F)F)C2)C1 (stereo not drawn),i
CC(=O)c1cccc(NC(=O)O[C@@H]2CO[C@H]3[C@@H]2OC[C@@H]3NC(=S)Nc2cc(C)cc(C)c2)c1,i
